The values that follow come from PubChem BioAssay AID1851 (National Center for Advancing Translational Sciences (NCATS), 2009).

Molecules are shown by their SMILES. About 5,700 (36%) of roughly 16,000 compounds were called active. Another 24% or so got no clear call; they are omitted. The list shows a part of the results. Unmarked numbers belong to inactive results. Calls come from the whole dose curve; as a rule, active = well fitted curve in the direction sought with a large enough effect; inconclusive = small, poorly fitted or top-dose-only effect, or effect the other way; inactive = no such curve, though single readings can be large or run the other way.
% is set by controls: 0 for no effect and ±100 for the full control effect.

In the experiment the target is Cytochrome P450 1A2 (Homo sapiens) (UniProt P05177). The experiment is described as follows: Cytochrome panel assay with activity outcomes. The conditions noted are these: recombinant CYP, pro-luciferin dealkylation, luminescence, p450-cyp1a2; series mostly up to 57.1 µM; activity, negative = inhibition: at the top concentration.
Chain of Cytochrome P450 1A2 (Homo sapiens) (P05177 whole entry, looked up): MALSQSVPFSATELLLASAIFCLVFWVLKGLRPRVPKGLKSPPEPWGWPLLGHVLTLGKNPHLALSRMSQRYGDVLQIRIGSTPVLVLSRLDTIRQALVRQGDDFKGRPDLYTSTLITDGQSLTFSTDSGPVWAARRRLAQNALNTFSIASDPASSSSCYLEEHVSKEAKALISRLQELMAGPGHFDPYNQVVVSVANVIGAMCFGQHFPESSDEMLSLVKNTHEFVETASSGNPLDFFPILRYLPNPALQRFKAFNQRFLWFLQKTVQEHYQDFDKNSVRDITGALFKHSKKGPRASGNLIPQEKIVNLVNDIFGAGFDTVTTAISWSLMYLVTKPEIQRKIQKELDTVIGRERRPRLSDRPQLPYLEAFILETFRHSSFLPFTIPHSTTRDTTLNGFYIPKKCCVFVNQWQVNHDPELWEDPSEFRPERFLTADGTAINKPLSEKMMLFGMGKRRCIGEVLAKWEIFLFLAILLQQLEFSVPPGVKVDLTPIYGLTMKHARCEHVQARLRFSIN
For `NC(=O)CNC(=O)[C@@H]1CC2(CC(c3ccc(Cl)cc3)=NO2)CN1C(=O)c1ccccc1` (stereo partly drawn), the “activity, negative = inhibition” value was 11.7%.
On to `CCCn1nc(Oc2nc(NCC)nc(NC(C)C)n2)ccc1=O`, for which the “activity, negative = inhibition” value is -6.37%.
Still for that read-out and setting: in the case of `Cc1cc(N=Cc2c(CO)cnc(C)c2O)c(N=Cc2c(CO)cnc(C)c2O)cc1C.[Zn]` it was -10.4% [at 2.29 µM]; in that of `O=C(NC(Cc1ccccc1)C(=O)O)/C(=C\c1ccco1)NC(=O)c1ccc(Br)cc1` (stereo not drawn), -18.5%.
On the same count and under the same terms, in the case of `CC1(CC(=O)O)O[C@H]2CCCCC[C@H]2O1` (stereo partly drawn) (tested in a mixture with another compound) it was -0.0273% [at 11.4 µM].
As for `COc1ccccc1CNc1ncnc2ccc(-c3ccc(C(=O)N(C)C)cc3)cc12`, the AC50 was 12.6 µM (active).
Still for that read-out and setting: next, `CCCCSc1ccc2nc(-c3ccc(C#N)cc3)cn2c1`: 2.82 µM (active); `COC(=O)CSc1ccc(C#N)c(SCC(=O)OC)c1`: 25.1 µM (active); `Cn1cc(C(=O)OCC2CCN(CCNS(C)(=O)=O)CC2)c2ccccc21`: 15.8 µM (active).
As to `CCOC(=O)N1N=C(c2ccccc2)CC1(O)C(F)(F)F` (stereo not drawn), the AC50 is 15.8 µM (active).
For the compound `Cc1ccc(S(=O)(=O)Oc2cc(N)c3c(n2)CCC3)cc1`, the activity, negative = inhibition is -19.4% [at 2.29 µM].
Same read-out and setting: next, `O=C(O)Cc1ccc2ocnc2c1`: 12.6%.
`CCOC(=O)CCCNC(=O)CCCNC(=O)C(c1ccccc1)c1ccccc1`: the “activity, negative = inhibition” value was -14.8%.
For the compound `Cc1cc(N2CCOCC2)ccc1/C=C1\SC(=O)N(C(C)C)C1=O`, the AC50 is 14.1 µM (active).
Same read-out and setting: in the case of `CC(=O)Nc1c(C)nn(-c2ccc(C)c(C)c2)c1C` it was 14.1 µM (active).
In the case of `COc1cccc(NC(=O)Cc2c(C(=O)O)[nH]c3ccccc23)c1`, the “activity, negative = inhibition” value was 6.45%.
Turning to `CCCC(=O)Nc1nc(-c2ccc3c(c2)CCN3S(C)(=O)=O)cs1`, the “activity, negative = inhibition” value was -3.69%.
Same read-out and setting: next, `CN1CCN(c2ccc([N+](=O)[O-])cc2NC(=O)c2ccccc2Cl)CC1`: -10.4%.
As to `c1ccc(C[n+]2cccc(-c3cc4ccccc4[nH]3)c2)cc1`, the AC50 is 1.26 µM (active).
As to `CCCc1nnc(SCC(=O)N2CCCCC2)n1CC1CCCO1` (stereo not drawn), the “activity, negative = inhibition” value is 0.426%.
Turning to `Cc1ccccc1S(=O)(=O)c1c(C)cc(-c2ccccc2)[nH]c1=O`, the “activity, negative = inhibition” value is -7.42%.
On the same count and under the same terms, in the case of `O=C(O)c1cc(N=Nc2ccc([N+](=O)[O-])cc2)ccc1O` it was -15.2% [at 2.29 µM].
Still for that read-out and setting: in the case of `CCN(CC)CCCNC(=O)CC1Sc2ccccc2NC1=O` (stereo not drawn) it was -13.3%.
Take `COc1ccccc1NC(=O)c1nn(-c2cccc(C(F)(F)F)c2)ccc1=O`: the AC50 was 5.01 µM (active).
For `C[C@@]1(C(NC(=O)c2cccs2)c2ccc(-c3ccccc3)cc2)C[C@H]1C1CCCCC1` (stereo partly drawn), the “activity, negative = inhibition” value is -11%.
For `COc1ccc(-n2c(=O)c(C)nc3cnc(OC)nc32)cc1`, the “activity, negative = inhibition” value is -21.9%.
The same measure, in the same setting: in the case of `COc1ccc(CNCCc2ccccc2)cc1OCC(N)=O` it was -6.42%.
With `Cc1c(Br)c([N+](=O)[O-])nn1CC(=O)NCc1ccccn1`, the AC50 result is “inactive”.
Take `FC(F)(F)c1ccccc1-c1nccc(NCc2ccccc2)n1`: the half-maximal activity concentration (AC50) is 12.6 µM (active).
Take `O=C(Nc1cccc(F)c1)N1CC[C@@]2(CCCNC2)C1`: the “activity, negative = inhibition” value is -12.5%.
`CC(C)C(=O)NC(=S)Nc1ccccc1C(=O)Nc1ccccc1`: the AC50 is 6.31 µM (active).
Take `Cc1sc(N/N=C/c2cccnc2)nc1-c1ccccc1`: the AC50 was 0.0631 µM (active).
Still for that read-out and setting: in the case of `O=C(CSC1=NCCS1)N1CCN(c2ccc(Cl)cc2)CC1` it was 14.1 µM (active).
As to `CN1CCc2c(c3ccccc3n2C)C1`, the AC50 was 12.6 µM (active).
For `CCN(CC)CCOC(=O)C(c1ccccc1)c1ccccc1`, the AC50 is 5.01 µM (active).
As for `Cn1c(=O)c2[nH]cnc2n(C)c1=O`, the AC50 entry is “inactive”.
Still for that read-out and setting: next, `O=C(Nc1cc(-c2nc3ccccc3s2)ccc1Cl)c1ccc2c(c1)OCO2`: 1.41 µM (active).
Take `CCOC(=O)[C@H](N)/C=C(\C)CP(=O)(O)O`: the “activity, negative = inhibition” value is -17.3%.
For the compound `O=C(CCCCn1c(=S)[nH]c2ccsc2c1=O)NCc1ccco1`, the AC50 is 1.26 µM (active).
For `COc1ccccc1-c1nc(N2CCN(C)CC2)c2ccccc2n1`, the AC50 was 12.6 µM (active).
On the same count and under the same terms, next, `CSC(=NC#N)N1CCN(c2ccc(Cl)cc2)CC1`: 4.47 µM (active).
For the compound `C=CCNCCOCCOc1ccc(C)cc1[N+](=O)[O-]`, the AC50 is 0.794 µM (active).
On the same count and under the same terms, next, `Cc1ccc(CNC(=O)C2CC(c3ccccc3[N+](=O)[O-])=NO2)cc1` (stereo not drawn): 5.01 µM (active).
On to `COc1ccc(C(=O)N2CCC3(CCN(Cc4ccccc4OC)CC3)CC2)cc1`, for which the “activity, negative = inhibition” value was 2.02%.
Turning to `O=C1c2ccccc2C(=O)N1C[C@]1(C(=O)O)NCCS1(=O)=O`, the activity, negative = inhibition is -5.5% [at 2.29 µM].
Still for that read-out and setting: in the case of `COc1ccc(-c2nnc(-c3ccc(OCC(C)C)cc3)o2)cc1` it was -20.8%.
Take `COCC(=O)N1CCC[C@@]2(CCN(c3ncccn3)C2)C1`: the “activity, negative = inhibition” value is -10.7%.
Still for that read-out and setting: next, `Cc1ccc(N(C(=O)Cn2nnc(-c3ccc(F)cc3)n2)C(CC(C)C)C(=O)NCC2CCCO2)cc1` (stereo not drawn): -2.51%.
